A short description of test [1]: qHTS assay to identify small molecule antagonists of the glucocorticoid receptor (GR) signaling pathway - cell viability counter screen (AID 720693; further: nearly all actives have a fitted effect of over 55% in size; further: potency means the concentration at half of the fitted maximal effect). (In general: Quantitative high-throughput screening tests each substance at several concentrations.)
Test [2] is described as follows: qHTS assay for identifying genotoxic compounds that show differential cytotoxicity against isogenic chicken DT40 cell lines with known DNA damage response pathways - wild type cell line (AID 743012). Further: nearly all actives have a fitted effect of over 60% in size. Further: potency means the concentration at half of the fitted maximal effect. The gist of the method: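 Parental DNA repair-proficient DT40 cells, 300 per well, were pre-incubated ~0.5 h at 37 C/5% CO2, pin-dosed with compounds in DMSO, then incubated 40 h. Viability was read as CellTiter-Glo luminescence after 30 min at room temperature.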

Test [3] in a line: qHTS assay for identifying genotoxic compounds that show differential cytotoxicity against isogenic chicken DT40 cell lines with known DNA damage response pathways - Rev3 mutant cell line (AID 743014). Further: nearly all actives have a fitted effect of over 55% in size. Further: potency means the concentration at half of the fitted maximal effect.
Test [4] in a line: qHTS assay for identifying genotoxic compounds that show differential cytotoxicity against isogenic chicken DT40 cell lines with known DNA damage response pathways - Rad54/Ku70 mutant cell line (AID 743015). Further: nearly all actives have a fitted effect of over 60% in size. Further: potency means the concentration at half of the fitted maximal effect.
The nature of test [5]: qHTS assay to identify small molecule antagonists of the androgen receptor (AR) signaling pathway - cell viability counter screen (AID 743033; further: nearly all actives have a fitted effect of over 45% in size; further: potency means the concentration at half of the fitted maximal effect).
The nature of test [6]: qHTS assay to identify small molecule antagonists of the androgen receptor (AR) signaling pathway using the MDA cell line - cell viability counter screen (AID 743041; further: nearly all actives have a fitted effect of over 45% in size; further: potency means the concentration at half of the fitted maximal effect). The gist of the method:
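Viability counter screen run alongside the AR antagonist reporter: cells seeded 5 h before compound, R1881 added, 16 h incubation at 37C without CO2, fluorescent CellTiter-Fluor signal quantified.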

Test [7] in a line: qHTS assay to identify small molecule antagonists of the thyroid receptor (TR) signaling pathway (AID 743065). Further: nearly all actives have a fitted effect of over 55% in size. Further: potency means the concentration at half of the fitted maximal effect. The gist of the method:
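GH3.TRE-Luc rat pituitary cells carrying two TR response elements driving luciferase were plated for 4 h, given compound plus 1 nM T3 (final), and incubated 23.5 h at 37 C. ONE-Glo luminescence measured reporter inhibition; CellTiter-Fluor fluorescence tracked cytotoxicity.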

Test [8] has as its system thyroid hormone receptor (rat, GH3 cells). The test is described as follows: qHTS assay to identify small molecule agonists of the thyroid receptor (TR) signaling pathway (AID 743066; calls by dose curve).
Test [9] concerns the target Estrogen receptor (Homo sapiens) (UniProt P03372). The test is described as follows: qHTS assay to identify small molecule antagonists of the estrogen receptor alpha (ER-alpha) signaling pathway (AID 743069; active means well fitted curve in the direction sought with a large enough effect in the signal ratio in the repeat runs, not every such curve was filed as active; inconclusive means weak or mixed curves, or effect the other way; inactive means no such curve, though single readings can be large or run the other way; the % refers to the signal ratio; further: potency means the concentration at half of the fitted maximal effect). The gist of the method:
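Estradiol-stimulated ER-alpha-UAS-bla HEK293 cells, 18 hr compound exposure at 37C. LiveBLAzer B/G substrate, 2 hr RT, fluorescence read.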

Test [10] in a line: qHTS assay to identify small molecule antagonists of the estrogen receptor alpha (ER-alpha) signaling pathway - cell viability counter screen (AID 743074; calls by dose curve;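 further: HEK293 cells carrying ER-alpha-UAS-bla reporter stimulated with 17beta-estradiol; nearly all actives have a fitted effect of over 45% in size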; further: potency means the concentration at half of the fitted maximal effect).
Test [11] addresses Estrogen receptor (Homo sapiens) (UniProt P03372). The test can be described thus: qHTS assay to identify small molecule agonists of the estrogen receptor alpha (ER-alpha) signaling pathway (AID 743075; calls by dose curve).
Test [12] is described as follows: qHTS assay to identify small molecule antagonists of the estrogen receptor alpha (ER-alpha) signaling pathway using the BG1 cell line (AID 743080; calls by dose curve;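 further: BG1 cells stimulated with 17beta-estradiol alongside compound; nearly all actives have a fitted effect of over 25% in size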; further: potency means the concentration at half of the fitted maximal effect). The following applies: BG1Luc4E2 ERE-luciferase antagonist mode, luminescence; activity change, negative = inhibition: at 70.3 µM (top of the series). The gist of the method: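 BG1-Luc-4E2 cells (endogenous full-length ER-alpha, stable 4×ERE-luciferase) were starved 5 days in phenol-red-free medium with 10% charcoal-stripped FBS, plated 24 h, then given compound plus 17beta-estradiol for 21.5 h at 37 C; ONE-Glo luminescence read after 30 min.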

Test [13] is described as follows: qHTS assay to identify small molecule antagonists of the estrogen receptor alpha (ER-alpha) signaling pathway using the BG1 cell line - cell viability counter screen (AID 743081).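 Further: compound given together with 17beta-estradiol as the ER stimulus; nearly all actives have a fitted effect of over 45% in size.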 Further: potency means the concentration at half of the fitted maximal effect.
For test [14], the target named is Aromatase (Homo sapiens) (UniProt P11511). The test is described as follows: qHTS assay to identify aromatase inhibitors (AID 743083). Further: nearly all actives have a fitted effect of over 55% in size. Further: potency means the concentration at half of the fitted maximal effect.
The nature of test [15]: qHTS assay to identify small molecule antagonists of the thyroid receptor (TR) signaling pathway - cell viability counter screen (AID 743064). Further: nearly all actives have a fitted effect of over 50% in size. Further: potency means the concentration at half of the fitted maximal effect. In short, it runs like this: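 In rat pituitary GH3.TRE-Luc reporter cells co-exposed to compound and 1 nM T3 for 23.5 h, cytotoxicity was assessed with CellTiter-Fluor in the same wells, read by fluorescence.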
Test [16] addresses Androgen receptor (Homo sapiens) (UniProt P10275). The test can be described thus: qHTS assay to identify small molecule antagonists of the androgen receptor (AR) signaling pathway (AID 743035; active means well fitted inhibition curve with a large enough effect in the signal ratio in the repeat runs, not every such curve was filed as active; inconclusive means weak or mixed curves, or effect the other way; inactive means no such curve, though single readings can be large or run the other way; the % refers to the signal ratio; further: potency means the concentration at half of the fitted maximal effect). The gist of the method:
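HEK293 cells stably carrying a UAS-driven beta-lactamase reporter (AR-UAS-bla GripTite) were plated for 4 h at 37C, then given compound and the agonist R1881 and incubated 16 h. Reporter activity was read by LiveBLAzer B/G FRET fluorescence after 2 h at room temperature.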

Test [17] has the same target. The test can be described thus: qHTS assay to identify small molecule agonists of the androgen receptor (AR) signaling pathway (AID 743036; active means well fitted activation curve with a large enough effect in the signal ratio in the repeat runs, with a control signal flat, not every such curve was filed as active; inconclusive means weak or mixed curves, or effect the other way; inactive means no such curve, though single readings can be large or run the other way; the % refers to the signal ratio). The gist of the method:
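Cell-based FRET reporter assay: HEK293 line with a UAS-beta-lactamase construct, compounds added in DMSO, 16 h exposure at 37C, then 2 h substrate step at room temperature and fluorescence intensity read.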

For test [18] the target is unchanged. The test is described as follows: qHTS assay to identify small molecule agonists of the androgen receptor (AR) signaling pathway using the MDA cell line (AID 743040; further: nearly all actives have a fitted effect of over 20% in size). The gist of the method:
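Luminescence from ONE-Glo, read after 30 min at room temperature, reflects MMTV-driven luciferase in MDA-kb2 cells (AR- and GR-responsive). Treatment lasted 16 h at 37C, 0% CO2.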

Test [19] shares this target. The test can be described thus: qHTS assay to identify small molecule antagonists of the androgen receptor (AR) signaling pathway using the MDA cell line (AID 743042; further: nearly all actives have a fitted effect of over 55% in size; further: potency means the concentration at half of the fitted maximal effect). The gist of the method: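 MDA-kb2 cells (human breast carcinoma, stably carrying an MMTV-luciferase reporter responsive to AR and GR) were plated at 3,000 cells/well and preincubated 5 hr at 37C, then given compound plus R1881 agonist for 16 h. ONE-Glo luminescence was read.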

Test [20] addresses Estrogen receptor (Homo sapiens) (UniProt P03372). The test can be described thus: qHTS assay to identify small molecule agonists of the estrogen receptor alpha (ER-alpha) signaling pathway using the BG1 cell line (AID 743079). Further: nearly all actives have a fitted effect of over 20% in size. Particulars: BG1Luc4E2 cells, ERE-luciferase agonist, 22 h; activation: at 70.3 µM (top of the series).

Each structure is given as a SMILES string. “And” between values parts separate entries of the source, which are not always exact repeats. Identical values can stand only once. A structure can be active in one record and inactive in another. The source made the active and inactive calls. Unless noted, the call rests on the fitted dose curve; in most records, active means well fitted curve in the direction sought with a large enough effect in the repeat runs; inconclusive means weak or mixed curves; inactive means no such curve, though single readings can be large; an effect the other way counts as inactive or inconclusive.

Sequence of Aromatase (Homo sapiens) (P11511 whole entry, looked up): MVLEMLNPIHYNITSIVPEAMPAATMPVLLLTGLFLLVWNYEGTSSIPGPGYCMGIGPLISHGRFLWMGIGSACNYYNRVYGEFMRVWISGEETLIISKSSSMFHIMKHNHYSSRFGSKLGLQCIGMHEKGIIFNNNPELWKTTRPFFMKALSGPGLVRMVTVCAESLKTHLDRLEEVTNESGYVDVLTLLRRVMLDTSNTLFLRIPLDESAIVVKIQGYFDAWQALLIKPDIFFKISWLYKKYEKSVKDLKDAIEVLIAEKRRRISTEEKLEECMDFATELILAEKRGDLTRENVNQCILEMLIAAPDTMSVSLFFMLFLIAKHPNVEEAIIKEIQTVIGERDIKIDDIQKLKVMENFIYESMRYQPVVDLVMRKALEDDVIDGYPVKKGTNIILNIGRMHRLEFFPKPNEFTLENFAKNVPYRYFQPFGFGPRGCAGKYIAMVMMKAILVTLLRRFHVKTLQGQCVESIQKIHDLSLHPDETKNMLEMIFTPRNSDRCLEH
Sequence of Estrogen receptor (Homo sapiens) (P03372 whole entry, looked up): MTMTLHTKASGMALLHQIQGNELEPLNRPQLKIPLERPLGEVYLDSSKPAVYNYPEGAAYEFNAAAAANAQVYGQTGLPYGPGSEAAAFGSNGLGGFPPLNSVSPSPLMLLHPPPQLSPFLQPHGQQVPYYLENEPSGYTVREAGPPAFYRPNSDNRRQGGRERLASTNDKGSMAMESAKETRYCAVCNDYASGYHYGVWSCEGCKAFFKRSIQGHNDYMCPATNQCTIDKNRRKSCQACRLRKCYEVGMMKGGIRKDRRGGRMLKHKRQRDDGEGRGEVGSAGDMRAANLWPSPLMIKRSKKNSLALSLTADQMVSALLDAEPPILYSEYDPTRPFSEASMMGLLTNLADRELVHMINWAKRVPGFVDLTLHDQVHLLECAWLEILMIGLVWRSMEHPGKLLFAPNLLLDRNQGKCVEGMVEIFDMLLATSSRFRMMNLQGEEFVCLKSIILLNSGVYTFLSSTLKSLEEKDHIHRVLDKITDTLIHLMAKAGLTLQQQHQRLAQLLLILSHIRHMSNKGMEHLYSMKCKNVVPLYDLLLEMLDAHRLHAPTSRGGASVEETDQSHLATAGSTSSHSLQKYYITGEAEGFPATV
Sequence of Androgen receptor (Homo sapiens) (P10275 whole entry, looked up): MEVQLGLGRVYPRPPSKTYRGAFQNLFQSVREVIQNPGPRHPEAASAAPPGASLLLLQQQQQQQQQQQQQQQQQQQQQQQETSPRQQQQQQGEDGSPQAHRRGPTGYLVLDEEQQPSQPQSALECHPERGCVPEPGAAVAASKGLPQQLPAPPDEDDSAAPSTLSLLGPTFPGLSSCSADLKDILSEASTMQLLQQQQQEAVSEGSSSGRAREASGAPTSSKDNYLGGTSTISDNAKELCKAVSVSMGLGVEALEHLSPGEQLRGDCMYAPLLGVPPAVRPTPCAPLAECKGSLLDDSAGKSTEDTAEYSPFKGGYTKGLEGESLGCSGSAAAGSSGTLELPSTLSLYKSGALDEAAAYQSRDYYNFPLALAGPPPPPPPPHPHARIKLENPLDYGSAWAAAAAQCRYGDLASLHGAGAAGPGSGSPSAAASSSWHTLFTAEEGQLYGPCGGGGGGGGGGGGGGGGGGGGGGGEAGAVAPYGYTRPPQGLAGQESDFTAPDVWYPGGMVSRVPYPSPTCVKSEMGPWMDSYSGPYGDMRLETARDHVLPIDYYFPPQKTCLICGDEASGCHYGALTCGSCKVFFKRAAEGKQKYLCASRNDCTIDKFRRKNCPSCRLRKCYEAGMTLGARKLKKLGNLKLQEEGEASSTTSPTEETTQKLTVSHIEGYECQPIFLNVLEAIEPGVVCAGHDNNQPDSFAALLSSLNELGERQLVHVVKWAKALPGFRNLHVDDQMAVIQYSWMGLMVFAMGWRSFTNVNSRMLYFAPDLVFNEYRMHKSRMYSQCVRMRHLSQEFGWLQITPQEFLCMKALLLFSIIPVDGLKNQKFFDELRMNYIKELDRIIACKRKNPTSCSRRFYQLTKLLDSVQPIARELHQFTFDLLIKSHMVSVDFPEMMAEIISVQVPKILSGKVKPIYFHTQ

Regarding `CCCCCCCCCCCCCCCC`, the Potency entry in test [1], in test [2], in [3], in test [4], in test [5] and in test [6] was “inactive” each time. Also, the Potency entry in [7], in test [8], in test [9], in test [10], in test [11] and in test [12] was “inactive” throughout. The Potency result in test [13] and in test [14] was “inactive” each time.
Take `CCCCCCCCCCCCOC(=O)c1cc(O)c(O)c(O)c1`: the Potency in test [1] is 27.4 µM (active) and 34.7 µM (active); in [2] it was 609 nM (active) and 386 nM (active); in test [3], 384 nM (active) and 273 nM (active); in test [4], 342 nM (active) and 217 nM (active); in [5] it was 54.9 µM (active); in test [6], 54.5 µM (active). Also, the Potency is 3.05 µM (active) and 2.43 µM (active) in [15]; 2.72 µM (active) and 1.93 µM (active) in test [7]; 19.4 µM [inconclusive] (active) in test [9]; 49 µM (active) in [10]; 30.5 µM (active) and 27.3 µM (active) in test [14]. The Potency result in test [8] was “inactive”.
Take `O=C1NCCN1CCN1CCC(c2cn(-c3ccc(F)cc3)c3ccc(Cl)cc23)CC1`: the Potency was 23.9 µM (active) in test [1]; 944 nM (active) and 1.5 µM (active) in test [2]; 1.88 µM (active) and 2.37 µM (active) in [3]; 1.68 µM (active) and 2.66 µM (active) in test [4]; 16.9 µM (active) and 21.3 µM (active) in test [5]; 16.9 µM (active) and 21.3 µM (active) in test [16]. For the same molecule, the Potency in [6] was 13.3 µM (active) and 21.1 µM (active); in [19], 11.9 µM (active) and 18.8 µM (active); in [15] it was 6.68 µM (active); in test [7], 5.96 µM (active); in [10], 15.1 µM (active) and 9.52 µM (active); in test [12], 29.8 µM (active). Also, the molecule was called inactive in test [17]. In addition, the Potency result in test [18], in test [11] and in test [13] was “inactive” throughout.
As for `Cc1cn[nH]c1`, the Potency result in test [1], in test [2], in [3], in test [4], in test [5] and in test [16] was “inactive” throughout. In addition, the Potency entry in [18], in test [19], in [15], in test [8], in [9] and in [10] was “inactive” throughout. Besides, the Potency entry in test [11], in test [20], in test [12], in test [13] and in test [14] was “inactive” in each case. In addition, in [17], the molecule was classed as inactive.
As for `O=C(O)c1cccc(Cl)n1`, the Potency entry in [1], in test [5], in test [16], in test [18], in test [19] and in test [15] was “inactive” in each case. In addition, the Potency result in test [7], in [8], in test [9], in [10], in [11] and in test [20] was “inactive” each time. The Potency entry in [12], in test [13] and in test [14] was “inactive” throughout. The results for the Potency in test [2], in test [3] and in test [4] were 19.3 µM (active), 61.1 µM (active) and 61.1 µM (active), respectively.
`CCc1cccc(C)c1`: the Potency entry in [1], in test [2], in test [3], in test [4], in [5] and in [6] was “inactive” in each case. The Potency entry in test [15], in test [8], in [9], in test [10], in test [11] and in [20] was “inactive” each time. Besides, the Potency result in [12], in [13] and in test [14] was “inactive” throughout.
Take `C=C(c1ccc(C(=O)O)cc1)c1cc2c(cc1C)C(C)(C)CCC2(C)C`: the Potency in test [1] was 13.4 µM (active); in [3] it was 77 µM (active); in [4], 68.6 µM (active); in [7], 9.44 µM (active) and 9.69 µM (active); in test [9], 17.4 µM [fluorescent] (active); in [12] it was 3.76 µM (active). Moreover, the Potency entry in [14] was “inactive and 61.1 µM (active)”. Besides, the Potency result in [2], in test [5], in test [6], in test [20] and in test [13] was “inactive” throughout.
For the molecule `COC(=O)CC#N`, the Potency result in [1], in test [2], in [3], in test [4], in [5] and in [6] was “inactive” throughout. Besides, the Potency entry in test [15], in test [7], in test [8], in test [9], in [10] and in test [11] was “inactive” throughout. Besides, the Potency entry in test [20], in test [12], in test [13] and in [14] was “inactive” throughout.
In the case of `O=C(O)CCn1c2c(c3ccccc31)C[C@H](NS(=O)(=O)c1ccc(F)cc1)CC2`, the Potency result in test [1], in test [2], in test [3], in [4], in test [5] and in test [6] was “inactive” each time. The Potency entry in [15], in test [7], in test [8], in test [10] and in test [14] was “inactive” in each case.
For the molecule `CCCSS/C(CCO)=C(\C)N(C=O)Cc1cnc(C)nc1N`, the Potency entry in [1], in [5], in test [18], in test [8], in test [9] and in test [10] was “inactive” in each case. The Potency result in [11], in test [20], in test [12] and in [13] was “inactive” each time. Besides, the Potency was 5.31 µM (active) in test [2]; 8.41 µM (active) in test [3]; 13.3 µM (active) in test [4]; 26.6 µM (active) in test [15]; 23.7 µM (active) in test [7]; 26.6 µM (active) in test [14]. The outcome in test [17] was inactive.
Take `NC(=O)C(=O)N/N=C/c1ccc([N+](=O)[O-])o1`: the Potency result in test [1], in [5], in [18], in [6], in test [9] and in test [10] was “inactive” in each case. The Potency result in [11], in test [20] and in [13] was “inactive” each time. Further, the Potency in [2] was 10.6 µM (active); in test [3], 11.9 µM (active); in test [4] it was 16.8 µM (active); in [7], 21.1 µM (active).
For the molecule `C[Si](C)(C)Cl`, the Potency entry in test [1], in test [2], in test [3], in [4], in test [5] and in test [16] was “inactive” in each case. The Potency result in test [18], in test [6], in test [19], in [7], in test [8] and in test [9] was “inactive” in each case. Besides, the Potency entry in test [10], in [11], in [20], in test [12], in [13] and in test [14] was “inactive” each time. In test [17], the call was inactive.
Regarding `CCN=C1C=CC(=C(c2ccc(N(CC)CC)cc2)c2ccc(N(CC)CC)cc2)c2ccccc21`, the Potency in test [1] was 24.4 µM (active); in test [2], 0.0192 µM (active); in test [3], 0.0305 µM (active); in test [4], 0.0192 µM (active); in test [5] it was 0.0434 µM (active); in [6] it was 0.121 µM (active). Also, the Potency in test [19] was 43 nM (active); in [15] it was 0.542 µM (active); in test [7] it was 0.121 µM (active); in test [9] it was 38.7 µM [cytotoxic] (active); in test [10], 19.4 µM (active); in test [12], 0.136 µM (active). In addition, the results for the Potency in test [13] and in test [14] were 30.5 µM (active) and 0.216 µM (active), respectively. In addition, the Potency result in test [18] and in test [8] was “inactive” in each case.

The values are drawn from PubChem BioAssay (Tox21).
